# The list is not random: actives were taken first. Their share in the collection is about 2.4%.
# SENP7 inh: SENP7 protease inhibitors, primary screen, biochemical, luminescence, uHTS | inhibition, % at 5 µM | 1.5% of 330,000 active | recombinant SENP7, Z-RLRGG-aminoluciferin luminescence, 40 min | AID 434973, 2010;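 active = inhibition above about 50% at the single test dose, limit read from the data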;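 note: plate controls were DMSO with enzyme for no effect and no enzyme buffer wells for full effect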
# Target sequence (Q9BQF6 706-1050 limits assumed): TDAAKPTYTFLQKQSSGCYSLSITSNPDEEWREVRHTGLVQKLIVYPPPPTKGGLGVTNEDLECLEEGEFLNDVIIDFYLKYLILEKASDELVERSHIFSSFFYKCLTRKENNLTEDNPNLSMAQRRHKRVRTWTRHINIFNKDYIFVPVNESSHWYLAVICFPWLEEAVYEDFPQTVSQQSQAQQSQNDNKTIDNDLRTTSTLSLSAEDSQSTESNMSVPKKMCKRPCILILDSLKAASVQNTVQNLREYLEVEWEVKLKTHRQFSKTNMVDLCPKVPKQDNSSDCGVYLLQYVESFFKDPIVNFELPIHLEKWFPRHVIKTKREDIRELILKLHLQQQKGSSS
# SENP8 block-1: human SENP8 protease inhibitors, primary screen, biochemical, fluorescence, Nedd8 protein substrate, uHTS; Sentrin-specific protease 8 (Homo sapiens), Q96LD8; recombinant SENP8; inhibition, % at 20 µM; 0.64% of 360,000 active; in the data active = inhibition mostly above about 40%, no sharp cut-off; inactive = mostly below about 27%
# SENP6 inh: SENP6 protease inhibitors, primary screen, biochemical, luminescence, uHTS. Sentrin-specific protease 6 (Homo sapiens), Q9GZR1. Recombinant SENP6 catalytic domain, aminoluciferin luminescence. 1.8% of 330,000 active. inhibition, % at 10 µM;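 active = inhibition above about 50% at the single tested dose, limit read from the data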;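 note: plate controls were DMSO wells with enzyme for no effect and DMSO wells lacking enzyme for full effect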
# SENP8 block-2: SENP8 protease inhibitors, primary screen, biochemical, luminescence; AID 2540, 2010; inhibition, % at 10 µM; purified SENP8, Z-RLRGG-aminoluciferin cleavage; 1.2% of 330,000 active; in the data active = inhibition above about 50%
# Platelet DG rel: inhibitors of platelet dense granule secretion, primary screen, cell-based, MLPCN, human platelets | 0.22% of 300,000 active | inhibition, %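 (compounds screened at 7.5 µM in platelet-rich plasma)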 | human platelet-rich plasma, SFLLRN dense granule ATP release, luminescence | AID 1663, 2009;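 active = mean replicate score, as percent of positive control, at or above 50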
# SENP8 confirm: SENP8 protease inhibitors, retest, confirmation, biochemical, luminescence, single concentration; shares compounds with SENP7 inh; Recombinant SENP8, Z-RLRGG-aminoluciferin luminescence, 60 min; inhibition, % at 12.5 µM; 40% of 6,200 active; AID 488912, 2010;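 active = mean inhibition across replicates above about 50%, limit read from the data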
# SENP6 conf: SENP6 protease inhibitors, confirmation, biochemical, luminescence, single concentration; inhibition, % at 12.5 µM; 58% of 6,200 active; shares compounds with SENP7 inh; AID 488915, 2010; recombinant SENP6, Z-RLRGG-aminoluciferin luminescence
# SENP7 conf: SENP7 protease inhibitors, retest, confirmation, biochemical, luminescence, single concentration | shares compounds with SENP7 inh | recombinant SENP7, Z-RLRGG-aminoluciferin luminescence, 40 min | inhibition, % at 12.5 µM | 69% of 6,200 active
# Casp3 select: caspase-3 protease inhibitors, confirmation, selectivity assay for SENP inhibitor project, biochemical, single concentration; shares compounds with SENP7 inh; purified caspase-3, Z-DEVD-aminoluciferin luminescence, 60 min; inhibition, % at 12.5 µM; 60% of 6,200 active;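 active = mean inhibition above about 50%, limit read from the data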;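 note: plate controls were enzyme with DMSO for no effect and wells without caspase-3 for full effect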
# Target sequence (P42574 28-227 limits assumed): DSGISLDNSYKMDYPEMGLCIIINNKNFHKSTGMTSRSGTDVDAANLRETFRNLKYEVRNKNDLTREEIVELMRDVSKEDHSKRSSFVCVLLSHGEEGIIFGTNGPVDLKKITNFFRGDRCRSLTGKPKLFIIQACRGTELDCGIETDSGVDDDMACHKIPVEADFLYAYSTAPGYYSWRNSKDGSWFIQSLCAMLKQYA
# Luc interf: counter-screen for SENP inhibitors: luminescence interference; Pre-incubated SENP8/Z-RLRGG-aminoluciferin, luciferase luminescence interference; AID 488919; inhibition, % at 12.5 µM; 39% of 6,200 active; shares compounds with SENP7 inh;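 active = mean inhibition above about 50% when retested at one dose, limit read from the data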;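 note: plate controls were DMSO wells with completed reaction for no effect and substrate without enzyme for full effect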
# * marks the source's active call; other numbers are inactive results; i = inactive; x = no result given.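 Rule for the calls, unless noted: active = mean inhibition above about 50% in the one-dose retest (limit read from the data); inactive = the rest.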
SMILES,SENP7 inh,SENP8 block-1,SENP6 inh,SENP8 block-2,Platelet DG rel,SENP8 confirm,SENP6 conf,SENP7 conf,Casp3 select,Luc interf
O=C(Nc1cccc(F)c1)c1ccc(-c2ccccc2Cl)o1,34.3,-6.5,53.6*,42.4,6.3,46.6,49.6,70.3*,25.4,20.7
Cc1ncsc1C(=O)Nc1nc2c(s1)CCCC2,98.9*,-41.4,96.0*,91.8*,61.1*,52.5*,98.2*,103.1*,97.6*,53.2*
Cc1cc(C)c(C)c(OCc2nc(-c3cccnc3)no2)c1,-5.4,3.3,0.1,1.7,-3.4,x,x,x,x,x
CCc1nnc(NC(=O)c2ccc(-c3ccccc3Cl)o2)s1,68.1*,-228.4,33.0,10.2,-5.4,4.6,2.9,1.4,8.6,-2.7
O=C(O)c1c2c(nc3ccccc13)/C(=C/c1ccc(OC(F)F)cc1)CCC2,-0.1,-276.2,29.1,-5.4,4.6,x,x,x,x,x
O=[N+]([O-])c1ccc2nc(-c3ccccc3)n(OCc3ccc(Cl)cc3)c2c1,84.3*,15.2,86.3*,65.6*,0.1,11.3,10.6,11.4,10.9,0.2
CS(=O)(=O)N1N=C(c2ccc(Br)cc2)CC1c1cccs1 (centres undefined),33.6,25.4,61.2*,39.8,10.0,8.4,9.1,83.2*,55.5*,5.5
O=C(Nc1ccc(S(=O)(=O)N2CCCCCC2)cc1)c1[nH]ncc1[N+](=O)[O-],40.8,9.8,75.3*,74.7*,-3.5,-7.0,71.8*,89.6*,65.1*,78.5*
O=C1c2ccccc2C(=O)C1c1nccc2ccccc12,95.6*,34.1,97.4*,58.7*,9.4,87.4*,81.2*,98.3*,91.5*,29.1
CCc1cc(C(=O)NNC(=S)Nc2cc(C)ccc2C)cs1,41.0,9.7,40.3,21.6,6.3,x,x,x,x,x
CCc1ccc2c(CC(=O)NNC(=O)c3ccncc3)coc2c1,1.0,4.8,2.0,-3.9,x,x,x,x,x,x
C=C1CC2C(=O)N(Cc3ccccc3)C(C(=O)OCC)(C(=O)OCC)C1N2C(=O)OC(C)(C)C (centres undefined),-1.9,-0.2,-8.7,-3.5,3.7,x,x,x,x,x
Nc1ccccc1C(=O)/C=C/c1ccc2c(c1)OCO2,94.1*,-6.6,84.2*,66.2*,18.3,90.3*,81.4*,93.1*,55.2*,72.9*
Cc1oc(=O)c(NC(=O)c2ccccc2)cc1C(N)=O,-5.0,19.0,-23.2,1.4,4.3,x,x,x,x,x
CCOc1ccc(-c2ncncc2-c2ccccc2OC)c(O)c1,9.9,3.2,22.3,2.5,-1.4,x,x,x,x,x
O=C(Nc1ccc([N+](=O)[O-])cc1)c1ccccc1F,12.1,30.8,13.4,6.9,1.4,x,x,x,x,x
Cc1ccc(C(=O)CSc2ncnc3ccccc23)o1,36.5,-6.8,33.0,-25.1,5.9,x,x,x,x,x
Cc1cc(C(=O)Nc2ccc(Br)cc2)cs1,59.8*,6.5,40.9,5.3,-0.2,1.7,21.7,28.2,41.5,3.2
CCOC(=O)c1c(C)nc2c3ccccc3ccn12,77.9*,-0.5,74.4*,52.7*,-0.3,62.8*,59.6*,89.2*,74.5*,64.9*
Cc1ccc(NC2=C(N3CCCCC3)C(=O)c3ccccc3C2=O)cc1,-20.8,81.9*,65.7*,52.2*,10.4,7.7,89.8*,73.5*,95.1*,10.1
CCCC1(c2ccccc2)NC(=O)N(CC(=O)N(C)Cc2c(F)cccc2Cl)C1=O (centres undefined),-5.2,-7.4,-7.1,4.1,-5.5,x,x,x,x,x
Oc1ccc(Br)cc1-c1ccnn1-c1ccccc1,-12.0,-2.3,0.1,0.0,-2.2,x,x,x,x,x
c1ccc(-c2cn3c(n2)-c2ccccc2C3)cc1,97.2*,-41.8,96.4*,96.0*,28.4,98.9*,99.7*,102.7*,98.8*,96.7*
CC(=O)Nc1ccc(C(=O)OCC(=O)c2cccc([N+](=O)[O-])c2)cc1,4.5,4.2,-11.8,-0.4,-11.7,x,x,x,x,x
COc1ccc2cc(-c3cccnc3)ncc2c1,58.2*,-154.5,52.6*,39.6,x,38.4,38.5,80.7*,73.3*,61.7*
SMILES,SENP7 inh,SENP8 block-1,SENP6 inh,SENP8 block-2,Platelet DG rel,SENP8 confirm,SENP6 conf,SENP7 conf,Casp3 select,Luc interf
N#C/C(=C(/O)c1ccccc1F)c1nc2cc(C(F)(F)F)ccc2s1,5.9,5.7,-5.8,-2.1,0.2,x,x,x,x,x
O=C(NC1CCCCC1)C(c1cccc2ccccc12)n1c(=O)c(-c2ccco2)nc2ccccc21 (centres undefined),x,-442.4,x,x,x,x,x,x,x,x
O=C(COC(=O)c1cc(S(=O)(=O)N2CCOCC2)ccc1F)NCc1ccco1,8.9,-0.8,-24.3,2.2,-15.4,x,x,x,x,x
N#CC(c1ccccc1O)N1N=C(c2ccccc2)CC1c1ccccc1 (centres undefined),34.5,-36.4,-0.4,27.1,-1.7,x,x,x,x,x
CC(C)N(Cc1nnc(-c2ccccc2Cl)o1)C(=O)COc1cccc(Cl)c1,x,8.0,x,x,x,x,x,x,x,x
C[C@H](CO)N1C[C@H](C)[C@@H](CN(C)S(=O)(=O)c2ccc(F)cc2)Oc2c(NC(=O)c3ccncc3)cccc2C1=O,x,-0.8,x,x,x,x,x,x,x,x
C/C(=N\OC(=O)c1ccc(Cl)cc1)c1nccs1,87.9*,7.9,72.1*,27.7,23.2,27.5,27.8,65.0*,40.7,31.5
CCc1ccc2oc(-c3cc(N)ccc3Cl)nc2c1,95.5*,i,95.1*,92.4*,3.4,94.8*,96.7*,101.3*,81.6*,78.5*
COc1ccc(S(=O)(=O)Oc2ccc3ccccc3c2)cc1,-2.7,9.1,-13.2,-19.6,-0.5,x,x,x,x,x
COc1nc(C)ccc1-c1noc(-c2cccs2)n1,70.0*,-14.8,62.4*,49.3,-9.6,2.7,48.0,83.8*,41.3,14.2
Oc1ccc(/C=N/N2CCCCC2)c(O)c1O,10.5,51.6*,56.0*,19.7,3.5,-4.1,8.1,4.6,2.8,1.0
